Measurements as given in PubChem BioAssay (Tox21).
Results filed as inconclusive are left out. Activity calls are given as the source filed them. Unless noted, calls come from the whole dose curve.

Assays:
[1] = qHTS assay to identify small molecule agonists of the vitamin D receptor (VDR) signaling pathway - cell viability counter screen (AID 743224; active = well fitted curve in the direction sought with a large enough effect in the repeat runs; an effect the other way counts as inactive or inconclusive; note: % is set by controls: 0 for no effect and ±100 for the full control effect; nearly all actives have a fitted effect of over 50% in size); conditions: VDR-bla HEK293T viability, CellTiter-Glo luminescence, 16 h; series mostly up to 62.6 µM
Method in brief: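 Cytotoxicity counter screen: VDR-bla cells, 16 h compound exposure at 37C, 5% CO2; CellTiter-Glo luminescence, 30 min RT, same wells as bla read.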

[2] = qHTS assay to identify small molecule antagonists of the vitamin D receptor (VDR) signaling pathway - cell viability counter screen (AID 743225; active = well fitted curve in the direction sought with a large enough effect in the repeat runs; an effect the other way counts as inactive or inconclusive; note: % is set by controls: 0 for no effect and ±100 for the full control effect; nearly all actives have a fitted effect of over 50% in size); conditions: VDR-bla HEK293T viability, CellTiter-Glo luminescence, 16 h; series mostly up to 61 µM
Method in brief: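 VDR-bla HEK 293T cells, 4 h pre-incubation at 37C, then compound plus 1-alpha,25-dihydroxyvitamin D3 (3 nM final) for 16 h. After the beta-lactamase FRET read, CellTiter-Glo was added to the same wells; luminescence after 30 min at room temperature.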

[3] = qHTS assay to identify small molecule agonists of the NFkB signaling pathway (AID 1159509; active = well fitted curve in the direction sought with a large enough effect in the signal ratio in the repeat runs, not every such curve was filed as active; the % refers to the signal ratio; note: % is set by controls: 0 for no effect and ±100 for the full control effect); conditions: NFkB-bla ME-180 cells, beta-lactamase FRET ratio, 5 h; series mostly up to 61 µM
Method in brief: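 Agonist activity was read as beta-lactamase-driven FRET change (460 and 530 nm emission, 405 nm excitation) following 1.5 hr substrate loading at room temperature. Beforehand, ME-180 NFkB-bla reporter cells were treated with compounds for 5 hr at 37 C.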

[4] = qHTS assay to identify small molecule agonists of the NFkB signaling pathway - cell viability counter screen (AID 1159515); conditions: NFkB-bla ME-180 viability, CellTiter-Glo luminescence, 5 h; series mostly up to 61 µM; note: % is set by controls: 0 for no effect and ±100 for the full control effect; nearly all actives have a fitted effect of over 55% in size
Method in brief: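 ME-180 NFkB-bla cells, 2,000/well; overnight attach; compound 5 hr, 37 C/5% CO2; LiveBLAzer substrate 1.5 hr RT; then CellTiter-Glo in same wells, 30 min RT, luminescence read.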

[5] = qHTS assay to identify small molecule agonists of the endoplasmic reticulum stress response signaling pathway (AID 1159516; active = well fitted activation curve with a large enough effect in the signal ratio in the repeat runs, not every such curve was filed as active; the % refers to the signal ratio; note: % is set by controls: 0 for no effect and ±100 for the full control effect); conditions: ESRE-bla HeLa, ER stress beta-lactamase reporter, 5 h; series mostly up to 61 µM
Method in brief: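 HeLa ESRE-bla reporter line; cpd 5 h, 37 C/5% CO2; LiveBLAzer B/G FRET substrate 2 h RT; ex 405, em 460/530 nm.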

[6] = qHTS assay to identify small molecule agonists of the endoplasmic reticulum stress response signaling pathway - cell viability counter screen (AID 1159517); conditions: ESRE-bla HeLa viability, CellTiter-Glo luminescence, 5 h; series mostly up to 61 µM;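 note: HeLa cells carrying an ER stress response element beta-lactamase reporter; % is set by controls: 0 for no effect and ±100 for the full control effect; nearly all actives have a fitted effect of over 50% in size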
Method in brief: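 In parallel with the ESRE reporter read, cytotoxicity was scored by CellTiter-Glo luminescence (30 min, room temperature) on HeLa ESRE-bla cells dosed for 5 hr.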

[7] = qHTS assay to identify small molecule antagonists of the retinoid-related orphan receptor gamma (ROR-gamma) signaling pathway - cell viability counter screen (AID 1159520; active = well fitted curve in the direction sought with a large enough effect in the repeat runs; an effect the other way counts as inactive or inconclusive; note: % is set by controls: 0 for no effect and ±100 for the full control effect; nearly all actives have a fitted effect of over 50% in size); conditions: Tet-on RORgamma CHO cells viability, ATP luminescence, 16 h; series mostly up to 92.4 µM
Method in brief: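 Tet-on ROR gamma CHO cells were given compounds for 2 hr, then doxycycline hyclate at 1 uM final, and incubated 16 hr at 37 C. Viability was measured as ATP content by CellTiter-Glo luminescence.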

[8] = target: Nuclear receptor ROR-gamma (Homo sapiens) (UniProt P51449); test: qHTS assay to identify small molecule antagonists of the retinoid-related orphan receptor gamma (ROR-gamma) signaling pathway (AID 1159521; active = well fitted curve in the direction sought with a large enough effect in the repeat runs; an effect the other way counts as inactive or inconclusive); conditions: Tet-on RORgamma CHO cells, RORE-luciferase, 16 h; series mostly up to 92.4 µM
Method in brief: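 Tet-on RORγ CHO cells carrying a ROR response element–luciferase reporter were pretreated with compounds for 2 h, then induced with 1 uM (final) doxycycline hyclate for 16 h at 37 C. Antagonism was read as decreased ONE-Glo luminescence.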

[9] = qHTS assay to identify small molecule agonists of the AP-1 signaling pathway - cell viability counter screen (AID 1159525); conditions: ME-180 AP-1-bla cells viability, ATP luminescence, 5 h; series mostly up to 76.8 µM; note: nearly all actives have a fitted effect of over 55% in size
Method in brief: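 Same-well cytotoxicity counter screen of the Tox21 10K library in ME-180 cells. The readout is ATP-dependent luminescence after 5 h compound treatment. Data are normalised to DMSO and tetra n-octyl ammonium bromide controls.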

[10] = qHTS assay to identify small molecule agonists of the AP-1 signaling pathway (AID 1159526); conditions: ME-180 (cervical carcinoma) AP-1-bla reporter, beta-lactamase FRET ratio, 5 h; series mostly up to 76.8 µM; note: % is set by controls: 0 for no effect and ±100 for the full control effect

CCCCCO
inactive: outcome [1] | outcome [2] | outcome [3] | outcome [4] | outcome [5] | outcome [6] | Potency [7] | Potency [8] | outcome [9] | Potency [10]

O=C(OCCOCCOCCOC(=O)c1ccccc1)c1ccccc1
inactive: outcome [1] | outcome [2] | outcome [3] | outcome [4] | outcome [5] | outcome [6] | Potency [7] | Potency [8] | outcome [9] | Potency [10]

CCOc1ccc(NC(C)=O)cc1N
inactive: outcome [2] | outcome [3] | outcome [4] | outcome [5] | outcome [6] | Potency [7] | Potency [8] | outcome [9] | Potency [10]

O=c1c2ccccc2oc2ccccc12
inactive: outcome [2] | outcome [3] | outcome [4] | outcome [5] | outcome [6] | Potency [7] | Potency [8] | outcome [9] | Potency [10]

Nc1ncnc2c1ncn2[C@@H]1O[C@H](CO)[C@@H](O)[C@H]1O
inactive: outcome [1] | outcome [2] | outcome [3] | outcome [4] | outcome [5] | outcome [6] | Potency [7] | Potency [8] | outcome [9] | Potency [10]

Cc1c(N=C=O)cccc1N=C=O
inactive: outcome [1] | outcome [2] | outcome [3] | outcome [4] | outcome [5] | outcome [6] | Potency [7] | Potency [8] | outcome [9] | Potency [10]

COC=O
inactive: viability change, negative = cytotoxic [2] 18% [at 6.95 µM] | activation [3] 0.465% [at 6.95 µM] | activity, negative = cytotoxic [4] -3.71% [at 6.95 µM] | activation [5] -0.899% [at 6.95 µM] | activity change, negative = cytotoxicity [6] -18.1% [at 6.95 µM] | activity, negative = cytotoxicity [7] -1.04% [at 8.39 µM] | activity change, negative = inhibition [8] -0.709% [at 8.39 µM] | viability change, negative = cytotoxic [9] 12.8% [at 6.97 µM] | activation [10] -1.7% [at 6.97 µM]

CC(O)C(C)O (centres undefined)
inactive: outcome [2] | outcome [3] | outcome [4] | outcome [5] | outcome [6] | Potency [7] | Potency [8] | outcome [9] | Potency [10]

COc1cc(C)c(Cc2cnc(N)nc2N)cc1OC
inactive: outcome [2] | outcome [3] | outcome [4] | outcome [5] | outcome [6] | Potency [7] | Potency [8] | outcome [9] | Potency [10]

CC(=O)S[C@H](C(=O)N[C@H]1Cc2ccccc2[C@H]2CCC[C@@H](C(=O)O)N2C1=O)C(C)C
inactive: outcome [1] | outcome [2] | outcome [3] | outcome [4] | outcome [5] | outcome [6] | Potency [7] | Potency [8] | outcome [9] | Potency [10]

CCOC(OCC)OCC
inactive: outcome [1] | outcome [2] | outcome [3] | outcome [4] | outcome [5] | outcome [6] | Potency [7] | Potency [8] | outcome [9] | Potency [10]

CC(=O)c1ccc(Cl)c(Cl)c1Cl
inactive: outcome [2] | outcome [3] | outcome [4] | outcome [5] | outcome [6] | Potency [7] | Potency [8] | outcome [9] | Potency [10]

Clc1nc2ccccc2nc1Cl
inactive: outcome [2] | outcome [3] | outcome [4] | outcome [5] | outcome [6] | Potency [7] | Potency [8] | outcome [9] | Potency [10]

CCN(CC)CC(=O)OCC(=O)[C@@]1(O)CC[C@H]2[C@@H]3CCC4=CC(=O)CC[C@]4(C)[C@H]3[C@@H](O)C[C@@]21C
inactive: outcome [1] | outcome [2] | outcome [3] | outcome [4] | outcome [5] | outcome [6] | Potency [7] | Potency [8] | outcome [9] | Potency [10]

CC(C)CC(C)(C)C
inactive: outcome [2] | outcome [3] | outcome [4] | outcome [5] | outcome [6] | Potency [7] | Potency [8] | outcome [9] | Potency [10]

CC1(C)CC(=O)CC(C)(C)N1
inactive: outcome [1] | outcome [2] | outcome [3] | outcome [4] | outcome [5] | outcome [6] | Potency [7] | Potency [8] | outcome [9] | Potency [10]

O=C(C1CCCCC1)N1CC(=O)N2CCCc3ccccc3C2C1 (centres undefined)
inactive: outcome [1] | outcome [2] | outcome [3] | outcome [4] | outcome [5] | outcome [6] | Potency [7] | Potency [8] | outcome [9] | Potency [10]

CC1(C)C(=O)NC(=O)N1CO
inactive: outcome [1] | outcome [2] | outcome [3] | outcome [4] | outcome [5] | outcome [6] | Potency [8] | outcome [9] | Potency [10]

CC(Cc1ccccc1)(NC(=O)CN)c1ccccc1 (centres undefined)
inactive: outcome [1] | outcome [2] | outcome [3] | outcome [4] | outcome [5] | outcome [6] | Potency [7] | Potency [8] | outcome [9]

CC(CC(C#N)(c1ccccc1)C(C)C)N(C)C (centres undefined)
inactive: outcome [1] | outcome [2] | outcome [3] | outcome [4] | outcome [5] | outcome [6] | Potency [7] | Potency [8] | outcome [9]
